# Source: PubChem BioAssay (National Center for Advancing Translational Sciences (NCATS))
# Sampled rows, rich in hits. Any-hit rate of the full collection: about 3%.
# ERK AVP block = inhibitors of vasopressin-stimulated ERK signaling pathway; HEK293-V1b, vasopressin-stimulated pERK AlphaScreen; Potency, µM (top dose mostly 57.5 µM), inactives show top-dose activity, negative = inhibition, most hits filed as inhibitors; hit rate 0.99% among 72,000; AID 995; further: potency means the concentration at half of the fitted maximal effect; on the % scale 0 is the no-effect control and ±100 the full control effect; nearly all actives have a fitted effect of over 55% in size
#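 Phosphorylated ERK1/2 detected via AlphaScreen bead proximity in lysates of V1b-expressing HEK293 cells given 25 nM vasopressin for 5 min after 30 min compound exposure (37 °C). AC50 from Hill equation; basal DMSO 0%, vasopressin 100%.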
# Hsp90 Hop PPI = changes Hsp90-Hop TPR2A binding signal, up or down. AlphaScreen TPR2A-His6 binding biotin-Hsp90 C-terminal peptide. Potency, µM (titrated, usually from 57 µM), without a hit: at the top dose activity change, negative = inhibition. hit rate 0.44% among 71,000. AID 595; active means well fitted curve in either direction with a large enough effect; inconclusive means small, poorly fitted or top-dose-only effect, or another doubt; further: potency means the concentration at half of the fitted maximal effect; on the % scale 0 is the no-effect control and ±100 the full control effect
# Tau filament bind = binders of human tau filaments | recombinant tau filaments, thioflavin S fluorescence, 15 h; filaments grown with octadecylsulfate alongside compound | P10636 | hit rate 2% among 71,000 | Potency, µM (doses to about 57.1 µM), inactives show top-dose activity change, negative = inhibition;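 further: potency means the concentration at half of the fitted maximal effect; on the % scale 0 is the no-effect control and ±100 the full control effect; actives lower thioflavin S fluorescence by blocking filaments or displacing dye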
# Target sequence (P10636 whole entry, looked up): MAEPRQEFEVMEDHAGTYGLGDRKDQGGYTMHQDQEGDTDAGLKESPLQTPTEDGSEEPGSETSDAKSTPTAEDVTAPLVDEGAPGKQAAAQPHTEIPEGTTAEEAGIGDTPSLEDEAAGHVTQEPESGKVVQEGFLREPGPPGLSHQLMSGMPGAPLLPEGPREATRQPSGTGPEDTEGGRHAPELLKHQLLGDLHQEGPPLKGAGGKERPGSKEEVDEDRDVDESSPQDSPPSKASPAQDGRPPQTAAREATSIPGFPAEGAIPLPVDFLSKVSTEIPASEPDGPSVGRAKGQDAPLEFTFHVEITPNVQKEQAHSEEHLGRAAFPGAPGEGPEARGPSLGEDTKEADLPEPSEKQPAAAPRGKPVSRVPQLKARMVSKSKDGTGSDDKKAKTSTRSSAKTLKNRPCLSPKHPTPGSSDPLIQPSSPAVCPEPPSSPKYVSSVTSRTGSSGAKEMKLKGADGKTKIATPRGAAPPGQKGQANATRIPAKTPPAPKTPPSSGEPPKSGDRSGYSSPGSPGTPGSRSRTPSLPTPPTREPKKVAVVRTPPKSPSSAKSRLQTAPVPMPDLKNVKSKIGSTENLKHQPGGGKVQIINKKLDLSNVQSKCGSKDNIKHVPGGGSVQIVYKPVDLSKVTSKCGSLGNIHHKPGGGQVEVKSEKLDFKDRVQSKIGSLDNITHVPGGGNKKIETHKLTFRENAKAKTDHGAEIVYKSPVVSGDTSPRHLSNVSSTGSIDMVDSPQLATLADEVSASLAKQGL
#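 Read-out: ThS fluorescence, 450 nm excitation/510 nm emission; lower signal marks blocked filament formation or displaced dye. Tau at 1 uM with 30 uM ODS, 10 uM ThS, 5 mM DTT, 100 mM NaCl, 10 mM HEPES pH 7.4; 15 h, 37 C.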
# Epigenetic mod = derepresses silenced GFP locus in mouse C127i cells | mouse C127i GFP locus derepression, cytometry, 30 h | Potency, µM (top dose mostly 46.1 µM), without a hit: top-dose GFP derepression (activation) | hit rate 0.09% among 68,000; further: % of control where 0% means no effect
#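 Read-out is the number of GFP-positive cells, scored as fluorescent objects 20 to 120 um wide, reflecting derepression of a silenced CMV-GFP reporter in murine C127i cells after 30 h compound exposure at 37 C.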
# HBB splicing = alters splicing of the hemoglobin beta chain; hit rate 0.06% among 65,000; HBB splicing reporter cell assay, activation; EGFP reporter with mutant IVS2-654 intron; response scale: normalised to 500 nM splice-correcting PNA; AID 925; Potency, µM (highest dose often 46.1 µM), without a hit: at the top dose activation, most hits filed as activators; further: potency means the concentration at half of the fitted maximal effect; 0% is about no effect
#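 Compounds were applied for 2 days to HeLa EGFP-654 cells, 500/well in Optimem with 2% FCS. The reporter's EGFP is disrupted by mis-splicing of beta-globin intron IVS2-654. Readout: summed well GFP fluorescence from 488 nm laser scanning; reference was 500 nM antisense […] 654 PNA.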
# Ub-GFP proteasome = ubiquitin-GFP accumulation via proteasome inhibition; Ubiquitin-GFP reporter cells, proteasome inhibition, GFP fluorescence; response scale: untreated = 0%, 10 µM MG-132 = 100%; 67,000 tested, under 10 active; Potency, µM (top dose mostly 45.9 µM), for inactives: top-dose activation (GFP accumulation), hits mostly activators; active means well fitted activation curve with a large enough effect, not every such curve was filed as active; inconclusive means small, poorly fitted or top-dose-only effect, or another doubt; inactive means no such curve, though single readings can be large or run the other way; further: potency means the concentration at half of the fitted maximal effect
#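 U2OS cells expressing ubiquitin(G76V)-GFP, seeded overnight in 0.5% FBS medium, then treated 4 hr at 37 C across 46 uM to 2.9 nM. GFP-positive cells counted by laser cytometry (488 ex/515 em); %activity scaled between basal and 10 uM MG-132.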
# Numbers without * were called inactive; i = inactive; ? = inconclusive; . = no result shown; ! = not active in a repeat; [ ] = another dose, or the depositor's remark. Unless noted, the call rests on the fitted dose curve; in most records, active means well fitted curve in the direction sought with a large enough effect; inconclusive means small, poorly fitted or top-dose-only effect, or another doubt; inactive means no such curve, though single readings can be large; an effect the other way counts as inactive or inconclusive.
SMILES,ERK AVP block,Hsp90 Hop PPI,Tau filament bind,Epigenetic mod,HBB splicing,Ub-GFP proteasome
CCN1CCCC1CNC(=O)c1cc2c(C)nc3ccccc3c2o1 (stereo unspecified),-10%,-5%,10%,4%,2%[1.84 µM],-4%
O=C1c2ccccc2C(Nc2ccc3c(c2)OCCO3)N1Cc1ccccc1 (stereo unspecified),.,?,20µM*,.,-1%,-2%
O=C(CCCCCNc1nc(=S)[nH]c2ccccc12)N1CCN(c2ccccn2)CC1,13µM*,-4%,-6%,-1%,-3%,0%
CN(C)S(=O)(=O)c1ccc(Nc2ccc(O)c3c2C(=O)c2c([N+](=O)[O-])ccc(O)c2C3=O)cc1,18%[11.5 µM],?,1µM*,14%[9.22 µM],2%[9.22 µM],2%[9.17 µM]
c1ccc(CNc2ncnc3ccc(-c4ccoc4)cc23)cc1,-7%,5%,-20%,12%[9.22 µM],-2%,-2%
CC(CCc1ccccc1)NC(=O)C1CCCN(C(=O)c2cc3sccc3n2C)C1 (stereo unspecified),25µM*,-7%,-2%,2%,0%,8%
O=C(O)c1ccc(C(=O)c2ccccc2)c(C(=O)O)c1,15%[11.5 µM],-1%[11 µM],8%[11.4 µM],10%[9.22 µM],-1%[9.22 µM],2%[9.17 µM]
COc1ccc(-c2csc3c2[N+]2=CCC=C2C3=O)cc1,-4%[11.5 µM],-11%[11 µM],3.2µM*,-3%[9.22 µM],2%[9.22 µM],3%[9.17 µM]
O=c1c2ccccc2oc2cc(O)c([C@@H]3COC[C@@H](CO)[C@@H](O)[C@@H](O)[C@H]3O)c(O)c12,.,-16%,?,-2%[9.22 µM],.,-2%
Nc1ncnc2nc[nH]c12.Nc1ncnc2nc[nH]c12.[Cl][Pt]([Cl])([Cl])[Cl],.,-5%[11 µM],0%[11.4 µM],6%[9.22 µM],1%[9.22 µM],1%[9.17 µM]
CCOC(=O)Cc1csc(NC(=O)CSc2ncnc3c2cnn3-c2ccccc2Cl)n1,40µM*,-3%,-4%,3%,0%[57.5 µM],0%
CCOCCCNc1ncnc2c1[nH]c1ccccc12,40µM*,-7%,-17%,3%,4%[0.369 µM],-4%
Cc1nc(Nc2ccc3c(c2)OCCO3)c2oc3ccccc3c2n1,16µM*,2%,9%,4%,-3%[57.5 µM],-2%
CC1CCN(c2nc(-c3ccco3)c3c(c2C#N)CC(C)(C)OC3)CC1,.,25µM*,-17%,.,4%,15%
COc1ccc2[nH]cc(CCNc3cc(-c4ccc5c(c4)OCO5)ncn3)c2c1,?,-22%,?,-1%[9.22 µM],-1%,2%
O=C(O)CCCCCC[C@@H]1C(=O)NC(=O)N1CC[C@@H](O)C1CCCCC1,.,-9%,-1%,-2%,0%,-4%
Cc1onc(-c2ccccc2Cl)c1C(=O)Nc1ccc(-n2nncc2C(C)(C)C)cc1,-8%,-3%,25µM*,4%,5%[0.369 µM],-1%
C[C@@]12CC[C@H]3[C@@H](CCC4=CC(=O)CC[C@]43C)[C@H]1CC[C@H]2C(=O)CO,?,?,-18%[25.6 µM],-1%[20.6 µM],-1%[20.6 µM],6%[20.5 µM]
CCCCNC(=O)C(C#N)c1nc2ccccc2nc1N1CCCC1 (stereo unspecified),-10%,-1%,51%,-3%,?,?
CCN(CCO)CCCC(C)Nc1ccnc2cc(Cl)ccc12 (stereo unspecified),8%,.,.,.,.,.
Cc1nc2ccccc2c2oc(C(=O)NCC3COc4ccccc4O3)cc12 (stereo unspecified),10µM*,-2%,380%,-3%,-1%,-3%
CC1(C)O[C@H]2C[C@@H]3[C@H]4CCC5=CC(=O)CC[C@@]5(C)[C@]4(F)[C@@H](O)C[C@@]3(C)[C@@]2(C(=O)CCl)O1,1%[25.7 µM],-2%[26 µM],-2%[25.6 µM],2%[20.6 µM],-1%[20.6 µM],-1%[20.5 µM]
c1ccc2nc3[nH]cnc3nc2c1,7%,1%,8%,4%,-1%,9%
Cc1cc(O)c(-c2cc(C(=O)Nc3ccc(S(=O)(=O)N4CCOCC4)cc3)[nH]n2)cc1C,25µM*,-4%,418%,0%,-3%,3%
Cc1ccsc1C=Nc1ccc(O)cc1,-17%,-23%,20µM*,?,-1%[9.22 µM],-8%
CCN(CC)C(=S)SSC(=S)N(CC)CC,-10%,?,3%[25.6 µM],1µM*!,0%[20.6 µM],7%[20.5 µM]
NC(=O)c1cc2ccc(O)cc2oc1=NCc1ccccc1,30%,?,i,0%,0%,8%
CN(C)c1ccc(-c2nc(N3CCNCC3)c3ccccc3n2)cc1,-7%,-7%,3.2µM*,11%[9.22 µM],0%,-1%
Cc1nc(N)[nH]c(=O)c1CCC(=O)OCC(C)C,0%,3%,-2%,-1%,-1%,2%
